Measurements taken from PubChem BioAssay (Tox21).
The source made the active and inactive calls. Unless noted, calls follow the shape of the dose curve; as a rule, active = well fitted curve in the direction sought with a large enough effect in the repeat runs; inconclusive = weak or mixed curves; inactive = no such curve, though single readings can be large; an effect the other way counts as inactive or inconclusive.

Columns and labels:
[1] = qHTS assay for small molecules that induce genotoxicity in human embryonic kidney cells expressing luciferase-tagged ATAD5 (AID 651632); also: nearly all actives have a fitted effect of over 15% in size
Outline: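 Reporter cells (HEK293T) express luciferase-tagged ATAD5, a protein that accumulates after DNA damage. Treat 16 hr at 37C/5% CO2, add Amplite, wait 30 min at RT, and read luminescence.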

[2] = qHTS assay for small molecules that induce genotoxicity in human embryonic kidney cells expressing luciferase-tagged ATAD5 - cell viability (AID 651634; calls by dose curve; also: nearly all actives have a fitted effect of over 25% in size)
Outline: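 Seeding of 2,000 HEK293T ATAD5-luciferase cells per well preceded pin-tool compound transfer. Plates sat 15.5 hr at 37C under 5% CO2, then fluorescence was read after 30 min with CellTiter-Fluor.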

[3] = qHTS assay for small molecule disruptors of the mitochondrial membrane potential - cell viability (AID 720634; calls by dose curve;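 also: human HepG2 liver cancer cells; series mostly up to about 83 µM; nearly all actives have a fitted effect of over 20% in size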)
Outline: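 Measuring cytotoxicity alongside mitochondrial potential, the screen quantified ATP by luminescence in HepG2 cells after 1 hr compound incubation and a 30 min room-temperature CellTiter-Glo step.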

[4] = qHTS assay for small molecule disruptors of the mitochondrial membrane potential (AID 720635); also: potency is read from the fitted curve at half-maximal effect
Outline: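 HepG2 cells (2,000/well) attached overnight at 37C, then took compound for 1 hr at 37C, 5% CO2. Mito-MPS dye was added for 30 min; fluorescence was read at 490/535 nm (monomers) and 540/590 nm (aggregates).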

[5] = qHTS assay to test for compound auto fluorescence at 590 nm (red) in HepG2 cells (AID 720674)
Outline: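 Compound auto-fluorescence is scored relative to Rose Bengal sodium, measured at 540/590 nm in live HepG2 cultures after 1 hr compound contact (37 C, 5% CO2).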

[6] = qHTS assay to test for compound auto fluorescence at 535 nm (green) in HepG2 cells (AID 720675)
[7] = qHTS assay to test for compound auto fluorescence at 460 nm (blue) in HEK293 cells (AID 720678)
Outline: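 Blue read-out at excitation 405 nm and emission 460 nm follows overnight compound exposure of HEK293 cells at 37C in 5% CO2. Activity is given as auto fluorescence equivalency to triamterene.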

[8] = qHTS assay to test for compound auto fluorescence at 590 nm (red) in HEK293 cells (AID 720679)
Outline: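 Red channel, Ex/Em 540/590nm; signal expressed as equivalency to Rose Bengal sodium. HEK293, 2,000 cells/well, 10% dialyzed FBS; 23 nL compound pinned after 4-5 hr attachment; overnight 37C/5% CO2 before reading.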

[9] = qHTS assay to test for compound auto fluorescence at 460 nm (blue) in HEK293 cell free culture (AID 720681)
Outline: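 Test compounds were pinned into cell-free culture medium (DMEM with 10% FBS) and fluorescence was read directly at Ex/Em 405/460 nm. Signals were expressed as fluorescence equivalents of triamterene, with DMSO vehicle as control.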

[10] = qHTS assay to test for compound auto fluorescence at 535 nm (green) in HEK293 cell free culture (AID 720682)
Outline: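 Read-out: 485/535 nm fluorescence intensity, calibrated against fluorescein. Medium only (DMEM + 10% FBS, no cells); test compound or DMSO vehicle added by pintool before plate reading.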

[11] = qHTS assay to test for compound auto fluorescence at 590 nm (red) in HEK293 cell free culture (AID 720683)
Outline: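 Tox21 10K library compounds were pinned into cell-free DMEM with 10% FBS and fluorescence was read at excitation 540 nm. Activity is expressed as Rose Bengal sodium equivalency.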

[12] = qHTS assay to test for compound auto fluorescence at 590 nm (red) in HepG2 cell free culture (AID 720684)
Outline: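 Measured in medium alone (MEM containing 10% FBS) following pintool addition of compound; emission at 590 nm with 540 nm excitation, referenced to Rose Bengal sodium.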

[13] = qHTS assay to test for compound auto fluorescence at 460 nm (blue) in HepG2 cell free culture (AID 720685)
Outline: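 Compound (23 nL) or DMSO pinned into cell-free MEM with 10% FBS; blue fluorescence read at 405/460 nm excitation/emission, expressed as auto-fluorescence equivalency to triamterene.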

[14] = qHTS assay to test for compound auto fluorescence at 535 nm (green) in HepG2 cell free culture (AID 720686)
[15] = qHTS assay to test for compound auto fluorescence at 460 nm (blue) in HepG2 cells (AID 720687)
Outline: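 Cells (2,000/well in MEM with 10% FBS) attached overnight at 37 C, then were exposed to compound or DMSO for 1 hr at 37 C, 5% CO2. Fluorescence read at Ex/Em 405/460 nm, expressed as triamterene-equivalent signal.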

[16] = biological target: Glucocorticoid receptor (Homo sapiens) (UniProt P04150); assay: qHTS assay to identify small molecule agonists of the glucocorticoid receptor (GR) signaling pathway (AID 720691; active = well fitted activation curve with a large enough effect in the signal ratio in the repeat runs, not every such curve was filed as active; inconclusive = weak or mixed curves, or effect the other way; inactive = no such curve, though single readings can be large or run the other way; the % refers to the signal ratio; also: potency is read from the fitted curve at half-maximal effect)
Outline: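 Reporter read-out: fluorescence intensity following 2 h room-temperature LiveBLAzer B/G FRET substrate loading. Prior step: GR-bla HeLa cells held 4 h, then treated 18 h at 37 C.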

[17] = qHTS assay for small molecule agonists of the p53 signaling pathway - cell viability (AID 651633; calls by dose curve;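 also: p53RE-bla HCT reporter cells with a stable beta-lactamase p53 reporter; series mostly up to about 83 µM; nearly all actives have a fitted effect of over 30% in size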)
Outline: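 p53RE-bla cells, seeded at 4,000 per well and rested 5 h at 37 C/5% CO2, received compounds in DMSO for 16 h at 37 C. CellTiter-Glo was then added, and luminescence was read after 30 min at room temperature to gauge cytotoxicity.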

[18] = qHTS assay to test for compound auto fluorescence at 535 nm (green) in HEK293 cells (AID 720680)
[19] = biological target: Glucocorticoid receptor (Homo sapiens) (UniProt P04150); assay: qHTS assay to identify small molecule antagonists of the glucocorticoid receptor (GR) signaling pathway (AID 720692; active = well fitted inhibition curve with a large enough effect in the signal ratio in the repeat runs, not every such curve was filed as active; inconclusive = weak or mixed curves, or effect the other way; inactive = no such curve, though single readings can be large or run the other way; the % refers to the signal ratio)
Outline: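 Dexamethasone (5 nM final) stimulated a stably integrated GRE-beta-lactamase reporter in HeLa cells during 18 h co-incubation with compounds; signal was quantified as fluorescence intensity of B/G FRET substrate after 2 h.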

Measured: Potency

Glucocorticoid receptor (Homo sapiens), sequence (P04150 whole entry, looked up): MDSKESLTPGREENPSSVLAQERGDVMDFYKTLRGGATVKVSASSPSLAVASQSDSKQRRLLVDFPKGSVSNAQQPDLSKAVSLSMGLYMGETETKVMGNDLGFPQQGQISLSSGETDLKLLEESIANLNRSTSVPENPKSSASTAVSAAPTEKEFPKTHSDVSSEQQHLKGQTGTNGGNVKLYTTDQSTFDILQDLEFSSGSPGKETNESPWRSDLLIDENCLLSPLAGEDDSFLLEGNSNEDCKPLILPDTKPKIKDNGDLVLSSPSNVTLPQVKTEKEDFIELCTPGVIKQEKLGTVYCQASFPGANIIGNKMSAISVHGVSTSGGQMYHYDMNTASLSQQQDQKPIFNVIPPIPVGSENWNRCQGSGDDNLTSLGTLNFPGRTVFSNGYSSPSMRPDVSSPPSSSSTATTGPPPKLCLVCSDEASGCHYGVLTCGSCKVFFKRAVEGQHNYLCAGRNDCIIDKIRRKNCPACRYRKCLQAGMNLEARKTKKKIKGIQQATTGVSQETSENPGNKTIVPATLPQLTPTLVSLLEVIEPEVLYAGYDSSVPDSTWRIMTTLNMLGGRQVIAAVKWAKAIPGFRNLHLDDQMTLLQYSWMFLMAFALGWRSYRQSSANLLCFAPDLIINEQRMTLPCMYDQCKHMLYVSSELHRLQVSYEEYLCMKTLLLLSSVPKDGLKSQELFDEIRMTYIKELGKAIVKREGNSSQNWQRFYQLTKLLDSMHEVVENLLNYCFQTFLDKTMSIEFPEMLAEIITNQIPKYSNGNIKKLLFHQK

Cc1oc(C)c(C(=O)Nc2ccccc2)c1C
active: [4] 27.3 µM
not listed: [17] | [18] | [19]
inactive: all other assays above

Oc1ccc(Nc2ccccc2)cc1
active: [4] 54.5 µM
not listed: [2] | [3] | [16] | [18] | [19]
inactive: all other assays above

CCCCC(=O)O[C@]1(C(=O)CO)CC[C@H]2[C@@H]3CCC4=CC(=O)CC[C@]4(C)[C@H]3[C@@H](O)C[C@@]21C
active: [16] 0.0425 µM [inconclusive]
not listed: [12] | [17] | [18] | [19]
inactive: all other assays above

CCCCC(=O)O[C@]1(C(=O)CO)[C@@H](C)C[C@H]2[C@@H]3CCC4=CC(=O)C=C[C@]4(C)[C@@]3(F)[C@@H](O)C[C@@]21C
active: [4] 19.3 µM | [16] 0.0019 µM
not listed: [3] | [17] | [19]
inactive: all other assays above

CCCCC(CC)CNCC(CC)CCCC (centres undefined)
not listed: [3] | [12] | [19]
inactive: all other assays above

Cc1occc1C(=O)Nc1ccc(C(=O)N2CCC(F)(F)/C(=C\C(=O)N3CCC(N4CCCCC4)CC3)c3ccccc32)cc1
not listed: [3] | [4]
inactive: all other assays above

NC(=O)N(O)[C@@H]1C=C[C@H](Oc2cccc(Oc3ccc(F)cc3)c2)C1
not listed: [3] | [4] | [16] | [18] | [19]
inactive: all other assays above

CCOC(=O)c1ccccc1OC
not listed: [3] | [12] | [16] | [19]
inactive: all other assays above

COCc1c(C(C)C)nc(C(C)C)c(/C=C/[C@@H](O)C[C@@H](O)CC(=O)O)c1-c1ccc(F)cc1
not listed: [3] | [4] | [5] | [12] | [16] | [19]
inactive: all other assays above

CCCCCCCCCCCCCCC[C@H](O)[C@@H](N)CO
not listed: [4] | [17] | [19]
inactive: all other assays above

CC1=C(/C=C/C(C)=C\C=C\C(C)=C\C(=O)O)C(C)(C)CCC1
not listed: [4] | [16] | [17] | [19]
inactive: all other assays above

C[Si]1(C)O[Si](C)(C)O[Si](C)(C)O1
not listed: [3] | [5] | [12] | [16] | [19]
inactive: all other assays above

CN(C)CCOC1=Cc2ccccc2Sc2ccc(Cl)cc21
not listed: [4] | [12] | [15] | [17] | [19]
inactive: all other assays above

CC1C2CC(CC2C2CCCC(O)C2)C1(C)C (centres undefined)
active: [4] 27.3 µM
not listed: [3] | [16] | [17] | [18] | [19]
inactive: all other assays above
